We go through six compounds from PubChem BioAssay (NCATS).

Experiment [1] has as its target Lysosomal acid glucosylceramidase (Homo sapiens) (UniProt P04062). Nature of the experiment: Glucocerebrosidase-p2 (AID 348; in the data active = potency below about 10 µM; also: potency is read from the fitted curve at half-maximal effect). To be noted: purified GBA, blue fluorogenic substrate, 40 min. Summed up:
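Compounds titrated from 0.6 nM upwards against 0.2 nM enzyme in pH 5.9 citric acid/KH2PO4, taurocholate, tween-20; blue fluorogenic substrate 80 uM, 40 min room temperature, stopped and read Ex 365/Em 440 for AC50.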

Experiment [2] can be described thus: AP1 Signaling Pathway (AID 357).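 Also: ME-180 reporter cells stimulated with EGF at its EC50 level; % is scaled to controls: 0 for no effect and ±100 for the full control effect.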 To be noted: ME-180 AP-1-bla reporter, EGF-induced, beta-lactamase ratio, 5 h; at 7.69 µM (top of the series) unless noted. Summed up:
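Titration-series screen for positive or negative modulators of EC50 EGF-induced signaling in ME-180 cells carrying an AP-1-driven beta-lactamase reporter. After 5 hours at 37 degrees Celsius, CCF4 460nm/530nm emission ratio gave %Activity; AC50 values derived.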

In experiment [3] the target is Cytochrome P450 1A2 (Homo sapiens) (UniProt P05177). As to the kind of experiment: p450-cyp1a2 (AID 410; calls by dose curve; also: potency is read from the fitted curve at half-maximal effect). To be noted: recombinant CYP1A2, luciferin-ME demethylation, luminescence; series mostly up to 57 µM. Summed up: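 Luminescent readout of luciferin formed from Luciferin-ME by human CYP1A2; data normalized against complete inhibition by 57 uM furafylline. Enzyme 20nM, substrate 100uM at Km, 100mM KPO4 buffer, 60 min reaction at room temperature.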
Sequence of Cytochrome P450 1A2 (Homo sapiens) (P05177 whole entry, looked up): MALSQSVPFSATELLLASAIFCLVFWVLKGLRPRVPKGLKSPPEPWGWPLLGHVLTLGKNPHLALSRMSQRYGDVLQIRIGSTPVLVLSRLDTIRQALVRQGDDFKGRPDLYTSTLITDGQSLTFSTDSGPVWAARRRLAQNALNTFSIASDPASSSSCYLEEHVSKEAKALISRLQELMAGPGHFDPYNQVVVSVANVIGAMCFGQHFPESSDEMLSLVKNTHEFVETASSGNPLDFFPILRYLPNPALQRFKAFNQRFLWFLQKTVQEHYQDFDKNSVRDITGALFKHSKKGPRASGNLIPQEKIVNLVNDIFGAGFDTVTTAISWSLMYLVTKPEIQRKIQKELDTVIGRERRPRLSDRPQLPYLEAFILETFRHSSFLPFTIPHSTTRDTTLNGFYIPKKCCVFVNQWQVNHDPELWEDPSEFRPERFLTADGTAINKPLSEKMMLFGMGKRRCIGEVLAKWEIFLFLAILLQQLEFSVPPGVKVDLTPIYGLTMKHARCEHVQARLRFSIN

Experiment [4] can be described thus: NFAT Signaling Pathway (AID 444).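 Also: carbachol stimulus at about its EC50 of 1 µM final; % is scaled to controls: 0 for no effect and ±100 for the full control effect.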 To be noted: Jurkat NFAT-bla M1, carbachol, beta-lactamase ratio, 5 h; at 7.69 µM (top of the series) unless noted. Summed up: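 Jurkat cells with NFAT-driven β-lactamase reporter and co-expressed M1 receptor, stimulated with carbachol (final 1 uM, ~EC50), compound titration, 5 h at 37 °C. CCF4 loaded 1 h at RT; 460/530 nm ratio gave %activity and AC50.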

Experiment [5] is described as follows: Stat Signaling Pathway (AID 446).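 Also: ME-180 cervical cancer cells given 40 pM IL-6 alongside compound; SIE-controlled beta-lactamase reporter measured as 460/530 nm FRET emission ratio; % is scaled to controls: 0 for no effect and ±100 for the full control effect.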 To be noted: ME-180 SIE beta-lactamase reporter, IL-6 stimulated, 5 h; at 7.69 µM (top of the series) unless noted. Summed up: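 Reporter line: ME-180 cervical carcinoma, SIE-beta-lactamase. Treatment: compound with 40 pM IL-6, 5 hrs, 37 C, in low-serum OPTI-MEM with 10 mM HEPES pH 7.3. Detection: 460/530 nm fluorescence.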

Experiment [6] deals with Glucocorticoid receptor (Homo sapiens) (UniProt P04150). As to the kind of experiment: GR-EFC Redistribution (AID 451; calls by dose curve; also: potency is read from the fitted curve at half-maximal effect). As to conditions: CHO-K1 GR-EFC translocation, beta-gal luminescence, 2 h. Summed up: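 CHO-K1 cells expressing nuclear EA and GR-ED fragments of b-gal; compounds titrated up to 46 uM final, 2 h at 37 C. GR nuclear translocation read as complemented b-gal luminescence after 1 h RT detection.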
Sequence of Glucocorticoid receptor (Homo sapiens) (P04150 whole entry, looked up, the tested form may be a part): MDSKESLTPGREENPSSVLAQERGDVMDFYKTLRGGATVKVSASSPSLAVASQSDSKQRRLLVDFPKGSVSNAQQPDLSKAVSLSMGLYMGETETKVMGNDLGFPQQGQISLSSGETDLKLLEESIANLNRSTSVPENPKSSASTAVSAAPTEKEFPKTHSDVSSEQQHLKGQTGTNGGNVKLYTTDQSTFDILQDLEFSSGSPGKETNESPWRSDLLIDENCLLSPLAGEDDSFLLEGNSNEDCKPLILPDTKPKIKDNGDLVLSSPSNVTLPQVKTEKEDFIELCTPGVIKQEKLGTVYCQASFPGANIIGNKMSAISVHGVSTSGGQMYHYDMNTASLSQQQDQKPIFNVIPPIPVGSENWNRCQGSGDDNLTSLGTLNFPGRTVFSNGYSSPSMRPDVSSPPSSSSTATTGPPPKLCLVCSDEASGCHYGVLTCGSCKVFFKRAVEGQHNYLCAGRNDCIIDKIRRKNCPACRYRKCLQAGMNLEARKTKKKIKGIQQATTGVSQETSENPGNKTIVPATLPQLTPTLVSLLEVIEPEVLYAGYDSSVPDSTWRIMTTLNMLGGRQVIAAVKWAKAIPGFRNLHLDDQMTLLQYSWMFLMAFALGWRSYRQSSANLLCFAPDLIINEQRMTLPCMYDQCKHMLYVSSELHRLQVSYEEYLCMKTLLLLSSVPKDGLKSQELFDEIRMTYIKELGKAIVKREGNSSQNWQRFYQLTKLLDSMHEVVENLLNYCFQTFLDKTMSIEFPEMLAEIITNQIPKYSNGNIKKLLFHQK

The target in experiment [7] is Mitogen-activated protein kinase 10 (Mus musculus) (UniProt Q61831). As to the kind of experiment: JNK3 AlphaScreen Assay (AID 530).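 Also: kinase came from lysate of stimulated human HepG2 cells; signal reports phosphorylation of biotinylated GST-cJun 1-79 at Ser73 with 10 µM ATP; % is scaled to controls: 0 for no effect and ±100 for the full control effect.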 As to conditions: JNK3 lysate, c-Jun phosphorylation; series mostly up to 57.1 µM. Put shortly: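 Pre-activated (IL-1β/TNFα) JNK3 in HepG2 lysates phosphorylates biotin-GST-cJun(1-79), 10 uM ATP; anti-phospho-cJun(Ser73) AlphaScreen read at room temperature, pH 7.6 Tris buffer. Compounds pre-incubated 15 min as titrations.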
Background: Bead proximity is the source of the signal in Alpha formats.

The target in experiment [8] is 3',5'-cyclic-AMP phosphodiesterase 4B (Homo sapiens) (UniProt Q07343). Nature of the experiment: qHTS Assay for Inhibitors of PDE-IV (AID 607; active = well fitted activation curve with a large enough effect in the main read-out, with a control signal flat, not every such curve was filed as active; also: % of control where 0% means no effect). As to conditions: HEK293 ACTOne CNG channel cells, membrane potential fluorescence; series mostly up to 22.9 µM. Summed up: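 Cell-based read-out of cAMP via a modified cyclic nucleotide-gated channel and membrane potential dye (535/590 nm) in HEK293 cells expressing PDE4 endogenously. Compounds tested up to 22.9 uM final; 100 uM RO 20-1724 reference.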
Sequence of 3',5'-cyclic-AMP phosphodiesterase 4B (Homo sapiens) (Q07343 whole entry, looked up): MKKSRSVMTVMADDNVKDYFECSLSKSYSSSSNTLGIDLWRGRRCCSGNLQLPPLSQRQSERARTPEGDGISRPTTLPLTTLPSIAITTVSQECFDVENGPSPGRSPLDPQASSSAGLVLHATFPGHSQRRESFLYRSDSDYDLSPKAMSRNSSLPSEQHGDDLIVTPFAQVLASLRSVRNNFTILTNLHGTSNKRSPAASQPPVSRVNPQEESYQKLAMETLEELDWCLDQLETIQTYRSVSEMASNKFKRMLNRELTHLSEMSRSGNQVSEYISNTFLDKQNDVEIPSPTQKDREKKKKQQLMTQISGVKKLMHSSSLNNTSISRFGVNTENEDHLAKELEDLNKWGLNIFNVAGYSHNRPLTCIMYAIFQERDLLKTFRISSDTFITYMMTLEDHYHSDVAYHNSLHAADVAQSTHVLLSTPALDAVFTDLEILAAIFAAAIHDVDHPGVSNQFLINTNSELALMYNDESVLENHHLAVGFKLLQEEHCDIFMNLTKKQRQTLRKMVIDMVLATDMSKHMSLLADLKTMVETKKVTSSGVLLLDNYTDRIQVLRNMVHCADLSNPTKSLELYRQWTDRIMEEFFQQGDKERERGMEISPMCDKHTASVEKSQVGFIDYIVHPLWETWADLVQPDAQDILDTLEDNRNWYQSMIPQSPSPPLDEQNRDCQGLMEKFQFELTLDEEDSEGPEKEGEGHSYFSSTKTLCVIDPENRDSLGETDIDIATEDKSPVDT
On the technique in general: qHTS replaces the single test concentration by a dilution series.

The nature of experiment [9]: qHTS Assay for Lipid Storage Modulators (AID 1519; calls by dose curve). As to conditions: Drosophila S3 cells, BODIPY lipid droplet/cell ratio, laser cytometry, cells loaded with oleic acid; for activity change, negative = inhibition: at 57.5 µM (top of the series). Summed up: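 Cells seeded at 5,000 per well were treated with compounds over a concentration series and loaded with oleic acid (400 uM, as added). Lipid droplet fluorescence (488 nm excitation, 500-530 nm channel) was read by laser-scanning cytometry and normalized to 20 uM Triacsin C.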

Experiment [10] addresses Glucocorticoid receptor (Homo sapiens) (UniProt P04150). Nature of the experiment: GR-GFP Redistribution (AID 450;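 active = compounds whose dose series gives a full or clear partial fitted curve of increased nuclear translocation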; also: potency is read from the fitted curve at half-maximal effect). To be noted: U2OS GR-GFP nuclear translocation, laser cytometry, 2 h.
The target of experiment [11] is Cytochrome P450 3A4 (Homo sapiens) (UniProt P08684). Nature of the experiment: qHTS Assay for Activators of Cytochrome P450 3A4 (AID 885; active = well fitted curve in the direction sought with a large enough effect; an effect the other way counts as inactive or inconclusive; also: nearly all actives have a fitted effect of over 65% in size). To be noted: recombinant CYP3A4, Luciferin-PPXE luminescence, 60 min; series mostly up to 57.1 µM. Put shortly:
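Signal was normalized against complete inhibition by 57 uM ketoconazole. The reaction used 20nM CYP3A4 with 25uM Luciferin-PPXE, 10-min compound preincubation and a 60-min NADPH-supported step at RT.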

Experiment [12] has as its target Cytochrome P450 2D6 (Homo sapiens) (UniProt P10635). Nature of the experiment: qHTS Assay for Inhibitors and Substrates of Cytochrome P450 2D6 (AID 891; active = well fitted curve in the direction sought with a large enough effect; an effect the other way counts as inactive or inconclusive; also: potency is read from the fitted curve at half-maximal effect; nearly all actives have a fitted effect of over 60% in size). As to conditions: recombinant CYP2D6, luciferin-ME EGE luminescence; series mostly up to 57.1 µM. Put shortly: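 Human CYP2D6 (5 nM) with 30 uM Luciferin-ME EGE (at Km) in 100 mM KPO4, compound preincubated 10 min, then NADPH regeneration system for 60 min at room temperature. Luciferin read by luminescence; normalized to 1.43 uM quinidine.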

A short description of experiment [13]: Confirmation and Secondary Assay for Modulators of Hemoglobin Beta Chain Splicing at IVS2 654 locus (AID 910; active = well fitted curve in the direction sought with a large enough effect; an effect the other way counts as inactive or inconclusive;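 also: HeLa cells stably carrying EGFP split by mutant beta-globin IVS2-654 intron; % of control where 0% means no effect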). As to conditions: HeLa EGFP-654 splicing reporter, GFP fluorescence, 48 h; series mostly up to 38.3 µM. Summed up:
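HeLa cells stably expressing EGFP interrupted by β-globin IVS2-654 intron, seeded overnight in Opti-MEM/2% FCS, then treated 2 days at 37 °C. Restored splicing read as total peak GFP intensity per well by laser scanning cytometry (488 nm excitation, 500–520 nm emission); 500 nM antisense PNA as control.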

Experiment [14] in a line: Confirmation and Secondary Assay for Modulators of Hemoglobin Beta Chain Splicing at IVS2 705 locus (AID 930; active = well fitted curve in the direction sought with a large enough effect; an effect the other way counts as inactive or inconclusive;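 also: HeLa cells stably expressing the EGFP-705 splicing reporter; GFP fluorescence per well restored by corrected splicing of the IVS2-705 intron in EGFP; % of control where 0% means no effect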). As to conditions: HeLa EGFP-705 splicing reporter, GFP fluorescence, 48 h; series mostly up to 38.3 µM. Summed up:
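HeLa EGFP-705 reporter; 500 cells/well, o/n 37C 5% CO2; cpd 2 d; 488 ex/500-520 em laser scan; total peak GFP intensity/well. Ref: 500 nM […] antisense PNA.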

Experiment [15] deals with Ubiquitin carboxyl-terminal hydrolase 1 (Homo sapiens) (UniProt O94782). As to the kind of experiment: Inhibitors of USP1/UAF1: Pilot qHTS (AID 504865; active = well fitted curve in the direction sought with a large enough effect; an effect the other way counts as inactive or inconclusive;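 also: rhodamine fluorescence freed from ubiquitin-rhodamine substrate followed over time; top concentration of the series differs between compounds; % is scaled to controls: 0 for no effect and ±100 for the full control effect; nearly all actives have a fitted effect of over 35% in size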). As to conditions: purified USP1/UAF1, Ub-rhodamine cleavage fluorescence; series mostly up to 54.9 µM. Summed up:
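Deubiquitinase activity followed as kinetic rhodamine fluorescence release from 150 nM Ub-Rho. 1 nM USP1/UAF1 with compound, after 15 min room-temperature preincubation, in HEPES pH 7.8 buffer containing TCEP, EDTA, BSA and Tween-20.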

Experiment [16] has as its target Cytochrome P450 2C19 (Homo sapiens) (UniProt P33261). As to the kind of experiment: qHTS Assay for Inhibitors and Substrates of Cytochrome P450 2C19 (AID 899; active = well fitted curve in the direction sought with a large enough effect; an effect the other way counts as inactive or inconclusive; also: % is scaled to controls: 0 for no effect and ±100 for the full control effect; nearly all actives have a fitted effect of over 60% in size). To be noted: recombinant CYP2C19, luciferin-H EGE luminescence; series mostly up to 57.1 µM. Summed up:
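Signal comes from luciferase acting on luciferin released by CYP2C19-mediated hydroxylation of Luciferin-H EGE, 10uM (KM). Assay mix: 5nM enzyme, 50mM KPO4; 60 min at 37C with NADPH regeneration. Data normalized against 57uM ketoconazole.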

Where [17] appears, read: measured here: cell count channel max response.
Setting [18] is: measured here: lipid channel max response.

Records with an inconclusive call do not appear. The source made the active and inactive calls. Unless noted, calls follow the shape of the dose curve; as a rule, active = well fitted curve in either direction with a large enough effect (not every such curve was filed as active); inconclusive = small, poorly fitted or top-dose-only effect, or another doubt; inactive = flat fitted curve, though single readings scatter.

Sequence of Ubiquitin carboxyl-terminal hydrolase 1 (Homo sapiens) (O94782 whole entry, looked up): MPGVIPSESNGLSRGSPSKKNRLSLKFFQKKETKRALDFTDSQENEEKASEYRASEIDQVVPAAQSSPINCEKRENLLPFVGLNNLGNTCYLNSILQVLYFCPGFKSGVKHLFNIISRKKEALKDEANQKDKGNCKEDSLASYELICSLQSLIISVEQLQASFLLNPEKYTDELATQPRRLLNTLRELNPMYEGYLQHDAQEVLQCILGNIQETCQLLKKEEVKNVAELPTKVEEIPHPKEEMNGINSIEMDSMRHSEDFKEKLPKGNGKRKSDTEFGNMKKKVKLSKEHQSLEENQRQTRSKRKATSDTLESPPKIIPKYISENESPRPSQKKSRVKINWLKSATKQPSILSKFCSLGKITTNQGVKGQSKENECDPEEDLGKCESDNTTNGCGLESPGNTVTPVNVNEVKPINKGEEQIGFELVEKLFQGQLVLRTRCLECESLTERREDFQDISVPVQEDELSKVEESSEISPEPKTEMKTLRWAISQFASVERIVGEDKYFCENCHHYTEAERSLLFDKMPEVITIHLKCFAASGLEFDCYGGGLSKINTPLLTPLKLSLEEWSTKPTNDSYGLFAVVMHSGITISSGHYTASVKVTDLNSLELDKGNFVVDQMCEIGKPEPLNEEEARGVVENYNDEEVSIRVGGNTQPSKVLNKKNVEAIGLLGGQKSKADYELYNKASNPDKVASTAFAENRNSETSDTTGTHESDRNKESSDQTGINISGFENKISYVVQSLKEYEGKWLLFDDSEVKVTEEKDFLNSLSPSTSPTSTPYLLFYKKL
Sequence of Cytochrome P450 3A4 (Homo sapiens) (P08684 whole entry, looked up): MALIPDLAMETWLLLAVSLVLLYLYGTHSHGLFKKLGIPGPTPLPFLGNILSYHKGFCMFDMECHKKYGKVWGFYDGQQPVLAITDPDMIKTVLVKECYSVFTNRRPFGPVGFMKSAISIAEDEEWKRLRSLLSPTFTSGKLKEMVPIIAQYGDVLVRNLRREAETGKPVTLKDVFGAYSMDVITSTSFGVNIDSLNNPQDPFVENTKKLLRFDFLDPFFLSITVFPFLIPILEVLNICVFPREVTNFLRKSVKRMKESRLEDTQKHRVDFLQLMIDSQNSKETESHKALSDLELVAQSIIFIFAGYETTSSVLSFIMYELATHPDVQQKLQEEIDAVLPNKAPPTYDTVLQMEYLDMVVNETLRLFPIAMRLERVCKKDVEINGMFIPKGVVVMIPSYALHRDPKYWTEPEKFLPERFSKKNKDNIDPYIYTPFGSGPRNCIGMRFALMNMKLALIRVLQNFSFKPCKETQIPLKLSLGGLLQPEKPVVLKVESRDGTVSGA
Sequence of Lysosomal acid glucosylceramidase (Homo sapiens) (P04062 whole entry, looked up): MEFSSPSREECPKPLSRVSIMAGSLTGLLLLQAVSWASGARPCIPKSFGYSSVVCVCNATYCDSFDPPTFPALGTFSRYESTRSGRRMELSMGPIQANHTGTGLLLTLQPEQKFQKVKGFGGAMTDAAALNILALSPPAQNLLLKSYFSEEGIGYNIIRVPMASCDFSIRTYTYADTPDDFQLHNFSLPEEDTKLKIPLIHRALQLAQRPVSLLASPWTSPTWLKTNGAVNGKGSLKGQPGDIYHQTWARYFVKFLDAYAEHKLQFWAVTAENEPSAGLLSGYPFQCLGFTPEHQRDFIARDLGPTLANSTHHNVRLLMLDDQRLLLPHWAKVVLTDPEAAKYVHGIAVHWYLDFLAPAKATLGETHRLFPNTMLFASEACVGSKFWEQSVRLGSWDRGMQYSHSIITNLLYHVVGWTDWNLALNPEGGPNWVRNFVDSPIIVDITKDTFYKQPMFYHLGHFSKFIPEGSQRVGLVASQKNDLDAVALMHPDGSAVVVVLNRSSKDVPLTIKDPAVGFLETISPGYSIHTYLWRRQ
Sequence of Cytochrome P450 2D6 (Homo sapiens) (P10635 whole entry, looked up): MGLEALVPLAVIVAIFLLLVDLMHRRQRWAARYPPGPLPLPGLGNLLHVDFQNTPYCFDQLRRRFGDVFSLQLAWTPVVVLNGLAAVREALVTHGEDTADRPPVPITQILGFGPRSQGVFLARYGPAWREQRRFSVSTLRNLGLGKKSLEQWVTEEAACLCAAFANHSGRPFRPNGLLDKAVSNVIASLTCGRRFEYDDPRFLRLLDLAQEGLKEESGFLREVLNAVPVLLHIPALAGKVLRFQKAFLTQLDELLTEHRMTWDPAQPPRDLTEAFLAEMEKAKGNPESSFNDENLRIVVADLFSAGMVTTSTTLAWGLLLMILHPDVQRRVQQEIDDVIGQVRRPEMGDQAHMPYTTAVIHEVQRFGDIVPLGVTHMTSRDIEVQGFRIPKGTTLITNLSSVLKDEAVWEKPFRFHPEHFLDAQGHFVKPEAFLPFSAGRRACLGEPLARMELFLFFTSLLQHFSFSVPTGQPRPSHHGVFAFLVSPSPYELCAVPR
Sequence of Cytochrome P450 2C19 (Homo sapiens) (P33261 whole entry, looked up): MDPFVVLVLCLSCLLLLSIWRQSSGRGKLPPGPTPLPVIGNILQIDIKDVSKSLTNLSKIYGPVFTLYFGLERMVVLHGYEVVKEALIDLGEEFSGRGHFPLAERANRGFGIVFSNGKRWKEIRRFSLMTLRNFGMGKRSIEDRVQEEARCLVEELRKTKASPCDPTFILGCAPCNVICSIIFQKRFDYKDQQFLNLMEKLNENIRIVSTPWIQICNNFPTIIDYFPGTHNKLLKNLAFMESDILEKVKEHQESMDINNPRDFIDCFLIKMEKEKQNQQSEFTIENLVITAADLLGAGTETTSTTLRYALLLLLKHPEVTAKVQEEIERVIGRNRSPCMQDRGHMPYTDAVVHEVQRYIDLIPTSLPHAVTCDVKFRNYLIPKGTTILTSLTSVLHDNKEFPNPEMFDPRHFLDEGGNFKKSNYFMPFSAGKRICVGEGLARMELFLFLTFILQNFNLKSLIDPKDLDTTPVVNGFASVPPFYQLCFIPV

Regarding `CC(=O)N1CCC2(CC1)CCN(c1ccncc1)CC2`, the Potency in experiment [1] was > 11.4 µM (inactive); in [6] it was > 46 µM (inactive). Besides, the activity change, negative = inhibition is -3.43% (inactive) in experiment [2], -17.4% (inactive) in experiment [4] and -1.07% (inactive) in experiment [9]. Moreover, the Potency entry in [3], in experiment [7] and in [8] was “inactive” in each case. Moreover, in experiment [5], the activity, negative = inhibition is -6.23% (inactive). Besides, the max response is -6.73% in experiment [9] (setting [17]) and -6.95% in [9] (setting [18]).
On to `Cn1cccc1C(=O)N1CCC2(CC1)CN(Cc1cc(C(F)(F)F)cc(C(F)(F)F)c1)C2`, for which the Potency was > 11.4 µM (inactive) in experiment [1], 10 µM (active) in [3] and > 46 µM (inactive) in experiment [6]. The results for the activity change, negative = inhibition in experiment [2], in [4] and in experiment [9] were -5.13% (inactive), 15.4% (inactive) and -8.03% (inactive), respectively. The activity, negative = inhibition in [5] is -14.1% (inactive). In addition, the Potency result in experiment [7] and in experiment [8] was “inactive” in each case. The max response in [9] (setting [17]) is -0.271%; in experiment [9] (setting [18]), -4.98%.
As to `CN(C)Cc1ccccc1-c1ccc2ncnc(NCc3ccccc3)c2c1`, the Potency in experiment [1] is > 11.4 µM (inactive); in experiment [3], 15.8 µM (active); in experiment [10], > 46 µM (inactive); in experiment [6], > 46 µM (inactive); in [12], 7.94 µM (active). The activity change, negative = inhibition in experiment [2] was -7.49% (inactive); in experiment [4], -27% (inactive); in experiment [9] it was 5.57% (inactive). Further, the activity, negative = inhibition in experiment [5] was 11.3% (inactive). The Potency result in experiment [7], in experiment [11], in [13] and in experiment [15] was “inactive” each time. The call in experiment [14] was inactive. Moreover, the max response in experiment [9] (setting [17]) worked out at 19.6%; in [9] (setting [18]) it was 25.6%.
Turning to `COCCNc1ncnc2ccc(-c3ccccc3CN(C)C)cc12`, the Potency in experiment [1] was > 11.4 µM (inactive); in experiment [3], 25.1 µM (active); in [10], > 46 µM (inactive); in [6], > 46 µM (inactive). For the same compound, the activity change, negative = inhibition in experiment [2] is -22.6% (inactive); in experiment [4], -6.98% (inactive); in [9], 12.3% (inactive). The activity, negative = inhibition in [5] is 4.88% (inactive). Besides, the Potency result in [7], in experiment [8], in [11], in experiment [13] and in experiment [15] was “inactive” each time. The outcome in experiment [14] was inactive. In addition, the max response in experiment [9] (setting [17]) came out at 13.6%; in experiment [9] (setting [18]), 25.7%.
With `CNc1nc(-c2ccccc2OC)nc2ccccc12`, the Potency was > 11.4 µM (inactive) in experiment [1], 0.398 µM (active) in experiment [3], > 46 µM (inactive) in experiment [10] and > 46 µM (inactive) in experiment [6]. The values for the activity change, negative = inhibition in experiment [2], in experiment [4] and in [9] were 7.61% (inactive), -10.4% (inactive) and 2.04% (inactive), respectively. The activity, negative = inhibition in experiment [5] is 17.7% (inactive). The Potency entry in experiment [7], in [8], in [11], in experiment [16], in experiment [13] and in [15] was “inactive” each time. Also, in experiment [14], the call was inactive. In addition, the figures for the max response in experiment [9] (setting [17]) and in experiment [9] (setting [18]) were -10.6% and -7.86%, respectively.
`COc1cccc(Nc2ncc3nc(C)c(=O)n(CCC#N)c3n2)c1`: the Potency in experiment [1] was > 11.4 µM (inactive); in experiment [3] it was 1.26 µM (active); in [10] it was > 9.22 µM (inactive); in [6], > 46 µM (inactive). The activity change, negative = inhibition is -18.4% (inactive) in experiment [2], 4.34% (inactive) in experiment [4] and -10.8% (inactive) in experiment [9]. The activity, negative = inhibition in experiment [5] was -8.39% (inactive). The Potency entry in [7], in [8] and in experiment [11] was “inactive” in each case. Also, the max response in experiment [9] (setting [17]) is -22.6%; in [9] (setting [18]) it was -28.8%.
